# Source: PubChem (several laboratories)
# Mtb betalactam: beta-lactam sensitization of Mtb H37Rv; M. tuberculosis H37Rv growth with meropenem, percent inhibition; inhibition, % at 25 µM; 330,000 tested, 0.27% active; call rule not given here;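 note: growth measured after seven days incubation then overnight dye step; 0% = bacteria only wells and 100% = bacteria with antibiotic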
# Mtb UGM inh: Mtb UDP-galactopyranose mutase inhibition; purified UGM, fluorescence polarization probe displacement; inhibition, % at 10 µM; 320,000 tested, 0.06% active; in the data active = inhibition above about 10%, passing the limit was not always enough
# Rv3671c inh: Rv3671c (M. tuberculosis) protease inhibition; inhibition, % at 5.96 µM; 320,000 tested, 0.048% active; P9WHR9; in the data active = inhibition above about 38%;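 note: extracellular domain of Rv3671c used as enzyme; 0% = enzyme with DMSO and 100% = no enzyme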
# Target sequence (P9WHR9 whole entry, looked up, the tested form may be a part): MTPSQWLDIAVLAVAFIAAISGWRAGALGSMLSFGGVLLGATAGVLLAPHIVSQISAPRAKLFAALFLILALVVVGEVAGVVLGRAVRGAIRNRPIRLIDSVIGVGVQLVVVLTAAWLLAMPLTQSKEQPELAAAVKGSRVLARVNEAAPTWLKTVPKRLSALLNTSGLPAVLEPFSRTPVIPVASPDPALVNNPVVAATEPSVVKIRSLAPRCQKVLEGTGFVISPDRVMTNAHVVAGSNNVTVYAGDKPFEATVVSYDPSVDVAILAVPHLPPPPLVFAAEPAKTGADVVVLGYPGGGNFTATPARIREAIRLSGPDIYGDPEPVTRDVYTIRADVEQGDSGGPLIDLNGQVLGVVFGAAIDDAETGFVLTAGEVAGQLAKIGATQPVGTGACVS
# FBA Mtb inh: inhibits M. tuberculosis FBA enzyme; AID 588726; purified M. tuberculosis FBA, fluorescence read-out; P9WQA3; inhibition, % at 1 µM; 360,000 tested, 2.3% active;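 note: 0% = vehicle and 100% = reference inhibitor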
# FadD28 binding: inhibitors of Mycobacterium tuberculosis FadD28 bisubstrate binding | FadD28 bisubstrate probe binding, fluorescence polarization | inhibition, % at 12.5 µM | 360,000 tested, 0.22% active | AID 588549; in the data active = inhibition above about 8.5%, passing the limit was not always enough
# GDH-TPI counter-1: counter-screen for M. tuberculosis FBA inhibitors: GDH-TPI coupled enzymes; GDH-TPI coupled enzyme counterscreen, NADH absorbance; inhibition, % at 4.8 µM; 360,000 tested, 1.2% active; in the data active = inhibition above about 30%;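 note: 0% = DMSO wells and 100% = wells lacking the enzyme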
# Mtb FBA inh conf: confirmation of M. tuberculosis fructose-bisphosphate aldolase inhibitors | inhibition, % at 1 µM | AID 651616 | 5,600 tested, 78% active | shares compounds with FBA Mtb inh | purified M. tuberculosis FBA, fluorescence read-out;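 note: 0% = vehicle wells and 100% = reference inhibitor wells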
# GDH-TPI counter-2: counter-screen for M. tuberculosis FBA inhibitors: GDH-TPI coupled enzyme inhibition | 5,600 tested, 81% active | AID 652141 | inhibition, % at 1 µM | GDH-TPI coupled enzyme counterscreen, fluorescence | shares compounds with FBA Mtb inh; in the data active = inhibition above about 10%
# The depositor's hits bear a star; x = no result shown; + = active, no number. The list is not random: actives were taken first. Their share in the collection is about 3.7%. Cut-off read from the data, not from the text of the source, unless noted: active = inhibition above about 27%; inactive = the rest.
SMILES,Mtb betalactam,Mtb UGM inh,Rv3671c inh,FBA Mtb inh,FadD28 binding,GDH-TPI counter-1,Mtb FBA inh conf,GDH-TPI counter-2
COc1ccc(/C=C/C(=O)NC(=S)Nc2ccc(S(=O)(=O)Nc3cc(OC)ncn3)cc2)cc1,x,x,x,0.0,-0.9,24.6,x,x
CCCC(=O)Nc1ccc2oc(-c3cccnc3)nc2c1,-6.1,1.6,3.6,74.3*,-2.1,3.3,169.0*,138.4*
O=S(=O)(O)c1cc(O)c2cc(Nc3ccccc3)ccc2c1,x,x,x,47.7*,28.1*,17.0,90.9*,97.6*
CCN(C(=O)COc1cc(OC)ccc1C(C)=O)C1CCS(=O)(=O)C1 (stereo unspecified),1.6,-1.7,5.8,3.3,0.2,17.8,x,x
Cc1ccc(-c2nc3ncccc3o2)cc1NC(=O)C(C)(C)C,7.5,-0.5,-1.2,29.7*,-1.5,4.5,25.6,22.4*
Cc1ccccc1C(=O)N1CCN(c2ccc(N3CCOCC3)nn2)CC1,-9.2,2.0,-2.6,37.0*,-1.9,6.9,55.7*,42.7*
CN(CC(=O)Nc1cccc(F)c1)C(=O)c1cc(-c2ccco2)nc2ccccc12,-0.9,-1.4,0.9,75.0*,0.1,11.3,+,169.6*
Nc1c(S(=O)(=O)c2ccccc2)c2nc3ccccc3nc2n1CCN1CCOCC1,-10.1,1.7,-0.7,46.8*,-2.4,15.0,70.0*,55.0*
Cc1c(OCC(=O)C(C)(C)C)ccc2c3c(c(=O)oc12)CCCC3,-0.3,1.7,-10.5,22.4,1.3,8.9,x,x
CN[C@@H]1CC[C@H](c2ccc(Cl)c(Cl)c2)c2ccccc21,x,0.0,x,-0.9,-4.1,x,x,x
CC(C)Sc1nc(NCc2ccco2)c2c3c(sc2n1)COC(C)(C)C3,41.2,-0.2,-1.9,85.0*,-2.6,9.4,+,+
Cc1cc(OC(C)C(=O)N[C@H](C(=O)O)c2ccccc2)c2c3c(c(=O)oc2c1)CCC3 (stereo partly specified),-8.0,0.2,5.4,108.2*,-4.3,2.9,143.9*,104.7*
COc1cccc(C(C)(O)c2nc(-c3cccc(C(C)C)c3)cs2)c1 (stereo unspecified),x,x,x,2.0,-1.6,13.3,x,x
COc1ccc(/C=C/c2c(-c3ccc(OC)cc3)sc3cc(OC)c(OC)cc23)cc1,6.0,x,2.7,3.4,-0.6,19.1,x,x
O=c1[nH]c2ccccc2c(O)c1-c1ccccc1,-5.2,-1.4,-6.3,6.7,-0.1,21.6,x,x
CC(C)n1ncc2c(C(=O)NCc3cccnc3)cc(C3CC3)nc21,x,x,x,53.6*,-4.0,9.3,+,+
CNc1nc(NCC2CCCCC2)c2sccc2n1,x,x,x,-2.5,-2.3,10.6,x,x
CNC(=O)c1ccc(-c2ccccc2)s1,-12.3,3.5,-1.2,28.3*,-2.8,5.2,78.3*,52.9*
CCCCn1c(=O)c(-c2ccccc2)c(O)c2ccccc21,-2.0,2.6,-1.1,31.3*,1.6,0.3,112.3*,92.3*
COc1cc2cc(CN(CCCO)S(=O)(=O)c3ccccc3)c(=O)[nH]c2cc1OC,-3.5,-0.2,-12.3,54.5*,-3.8,36.6*,1.7,-2.2
O=c1oc2ccccc2c(Nc2ccccc2)c1[N+](=O)[O-],-2.6,0.6,-2.7,-1.0,-2.9,6.9,x,x
OCCN(CCO)c1ccc(C(c2ccccc2Cl)c2ccc(N(CCO)CCO)cc2Cl)c(Cl)c1,1.7,x,18.9,-1.5,3.3,15.0,x,x
O=C1OCc2cccc3cccc1c23,-2.4,0.9,7.9,50.4*,-1.8,22.6,197.6*,174.3*
CCCCc1cc(=O)oc2cc(C)cc(OCC(=O)Nc3cccnc3)c12,-1.6,-0.4,-22.2,19.0,-2.8,11.1,x,x
Cc1ccc(CN2CCC[C@]3(N[C@H](c4ccc(C)cc4)[C@@H]4C(=O)N(C)C(=O)[C@@H]43)C2=O)cc1,x,x,x,3.4,0.6,15.5,x,x
SMILES,Mtb betalactam,Mtb UGM inh,Rv3671c inh,FBA Mtb inh,FadD28 binding,GDH-TPI counter-1,Mtb FBA inh conf,GDH-TPI counter-2
O=C(COC(=O)c1ccccc1)NCC1CCCO1 (stereo unspecified),-12.1,1.6,-4.2,-4.0,-3.3,-3.1,x,x
COc1ccc2c(c1)C(=O)[C@H](O)[C@@H](c1ccc(OC)c(Br)c1)O2,4.5,1.4,-3.3,x,x,x,x,x
CCOc1cccc2sc(N(CCN(C)C)C(=O)/C=C/c3cccs3)nc12,100.0,-2.5,-7.5,-6.2,-7.2,4.3,x,x
CCCS(=O)(=O)NC(=O)C1(C)CCCN(C(=O)c2cc3ccccc3s2)C1 (stereo unspecified),x,x,x,-2.6,-2.5,-4.9,x,x
O=C(C(O)c1ccc(Br)cc1)N1CCC(Nc2ccc3[nH]ncc3c2)CC1 (stereo unspecified),x,x,x,42.0*,-2.3,5.2,+,+
Cc1nn(C(C)C(=O)NCCN2CCCCCC2)c(=O)c2nn(-c3ccccc3)c(C)c12 (stereo unspecified),3.6,0.5,8.9,-0.8,0.1,3.9,x,x
COc1cc(C2N(C)C(=O)c3ccccc3N2C)ccc1O (stereo unspecified),-4.0,1.6,-0.3,76.2*,-4.0,0.0,-5.3,-6.7
CC1CCC2(CC1)NC(=O)N(CC(=O)Nc1ccccc1-c1ccccc1)C2=O (stereo unspecified),2.1,1.2,2.5,54.6*,-2.3,0.6,9.6,-3.7
CCOC(=O)C(=CNc1ccccc1Cl)C(=O)OCC,x,x,x,-1.3,-4.2,4.1,x,x
CCCCc1c(C)c(C#N)c2[nH]c3ccccc3n2c1=O,99.1,-1.4,-7.1,76.8*,-2.2,9.5,-3.7,-5.3
Cc1ccc(/C=N/Nc2ccc(Cl)nn2)cc1,-3.8,2.9,6.5,1.5,-2.7,8.9,x,x
Cc1nn(-c2ccccc2)c2nc(-c3ccncc3)cc(C(=O)NCc3ccco3)c12,98.9,0.6,-8.8,-1.8,-2.0,4.6,x,x
CCCCCCCNC(=O)COc1ccc2c(c1)C(=O)CC(C)(C)O2,-3.4,4.8,-0.4,42.7*,-2.4,2.0,56.0*,56.4*
COc1ccc(-c2ccc(CCC(=O)O)n2CC(C)C)cc1,27.5,1.8,-4.5,40.9*,3.1,-11.6,47.5*,29.8*
CCN(C1CCS(=O)(=O)C1)S(=O)(=O)c1ccc(Cl)s1 (stereo unspecified),x,x,x,-3.0,-4.1,-2.1,x,x
CC(=O)Nc1cc(-c2ccc(S(C)(=O)=O)cc2)cn2c(-c3ccc(F)cc3)cnc12,x,x,x,0.2,-2.5,8.4,x,x
O=C(COc1ccc([N+](=O)[O-])cc1)Nc1nc(-c2ccccn2)cs1,91.0,0.2,-24.3,27.9*,-5.1,10.0,+,+
CC(C)OCCCn1c(=N)c(S(=O)(=O)c2ccccc2)cc2c(=O)n3ccccc3nc21,8.5,-0.6,1.6,12.9,-0.1,13.4,x,x
CCN(Cc1cn2cccnc2n1)C1CCCCC1,-9.9,0.6,-2.3,109.3*,-4.2,-5.0,-4.0,-2.1
CCn1c(SCc2c(Cl)cccc2Cl)nc2nc3c(cc2c1=O)CCCC3,8.5,-0.7,4.6,2.4,0.6,-1.4,x,x
Cn1c(-c2cc3ccc(OC(=O)C(C)(C)C)cc3oc2=O)nc2ccccc21,10.1,0.3,-4.5,59.2*,-2.7,33.0*,2.9,-3.5
